Data on 96 molecules can be found in PubChem BioAssay AID1745848 (National Center for Advancing Translational Sciences (NCATS), 2022).

SMILES strings stand for the structures. Out of some 2,100 compounds screened, about 940 (45%) were called active. Roughly 48% stayed inconclusive and do not appear here. So high a share suggests a set chosen from earlier hits. The list shows a part of the results. A number with no mark means an inactive call. Calls follow the shape of the dose curve; as a rule, active = well fitted inhibition curve with a large enough effect; inconclusive = small, poorly fitted or top-dose-only effect; inactive = no such curve, though single readings can be large or run the other way.
Potency is read from the fitted curve at half-maximal effect.

The assay can be described thus: Confirmatory qHTS for Inhibitors of ATXN expression. Also: nearly all actives have a fitted effect of over 65% in size.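 As to activity change, negative = inhibition: 0% = DMSO vehicle wells and -100% = medium-only wells without cells.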 The settings on record: ATXN2-luciferase reporter cells, luminescence, 24 h; series mostly up to 11.5 µM; activity change, negative = inhibition: at the top concentration. The procedure, abridged: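 Cells carrying ATXN2-luciferase reporter exposed 24 h at 37 C to compound. Viability then read by CellTiter-Fluor (25 uM GF-AFC, 30 min), followed by SteadyGlo luminescence; medium-only wells set 100% inhibition.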
Consider `O=C1N(c2ccccc2)C[C@@H]2C[C@@H](c3cc4ccccc4o3)N3CCC[C@@]123`, for which the Potency was 0.316 µM (active).
`Cc1cc(NC(=O)CSc2nccn2-c2cccc(C)c2C)no1`: the “activity change, negative = inhibition” value was -27%.
Take `CC(C)(C)c1cc(C(=O)N/N=C/c2ccc([N+](=O)[O-])s2)n[nH]1`: the Potency is 5.01 µM (active).
The same measure, in the same setting: to `Oc1ccc2ccccc2c1/C=C/c1ccc2c(Br)cc(Br)c(O)c2n1` belongs 12.6 µM (active); to `COc1cccc2c1C(CO)N1C(C#N)C3CC(C(=O)O)C(C1C2)N3C` (stereo unspecified), 0.282 µM (active).
With `COc1ccc(C2CC(c3ccccc3Cl)=NN2c2ccc(S(N)(=O)=O)cc2)cc1` (stereo unspecified), the “activity change, negative = inhibition” value was -25.8% [at 57.5 µM].
Still for that read-out and setting: in the case of `O=c1c(Cc2ccccc2)c(O)nc2n1CCS2` it was -7.22% [at 57.5 µM].
With `Nc1c2ccccc2nc2ccccc12`, the Potency is 3.55 µM (active).
For the molecule `O=C(N/N=C/c1cc(Br)ccc1O)c1ccncc1`, the Potency was 0.794 µM (active).
`O=S(=O)([N-]c1nc2ccccc2nc1-[n+]1ccc(Cc2ccccc2)cc1)c1ccc(Br)s1`: the Potency is 8.91 µM (active).
Still for that read-out and setting: in the case of `O=c1c2c(nc3c(-c4ccc(Cl)cc4)c[nH]n13)CCCC2` it was 1.26 µM (active).
Take `CCCC(=O)Nc1c(C(=O)OCC)[nH]c2ccccc12`: the “activity change, negative = inhibition” value is 17.3%.
Turning to `CCOc1ccccc1NC(=O)CCCc1nc2ccccc2c(=O)[nH]1`, the Potency is 2.51 µM (active).
For the molecule `N#CCc1nc2ccccc2c(=O)[nH]1`, the “activity change, negative = inhibition” value is -1.9% [at 57.5 µM].
The same measure, in the same setting: to `CCOC(=O)C(NS(=O)(=O)c1ccc(C)cc1)(C(F)(F)F)P(=O)(OCC(C)C)OCC(C)C` (stereo unspecified) belongs -2.16%.
Turning to `O=C(Nc1ccc(Cl)cc1)Nc1nc(-c2sccc2Br)cs1`, the Potency is 6.31 µM (active).
Still for that read-out and setting: to `COc1ccc(CNC(=O)Nc2nc(C(N)Cc3ccc(Cl)cc3)cs2)cc1` (stereo unspecified) belongs 28.2 µM (active); to `COc1ccccc1C(=O)NNC1=C(C(=O)C(F)(F)F)CCC1`, 1.58 µM (active); to `CCN(CC)CCn1c2ccccc2c2cnc(N)c(C#N)c21`, 1.58 µM (active).
On the same count and under the same terms, to `CCOc1ccc(NCc2cccn2-c2nnc(N3CCC(C(=O)NCCCN4CC(C)CC(C)C4)CC3)s2)cc1` (stereo unspecified) belongs 3.16 µM (active); to `CCN(CC)c1ccc(/C=C/c2cccc[n+]2C)c(OC)c1`, 2.51 µM (active).
Take `CN(C)c1ccc(C(=O)N/N=C/c2cc(Br)cc(Br)c2O)cc1`: the Potency is 1.41 µM (active).
With `CC1=C(CC[C@@H](C)CO)OC2CC3C4CCC5CC(O)CCC5(C)C4CC(=O)C3(C)C12` (stereo partly specified), the Potency was 3.16 µM (active).
Regarding `Cc1cc(NC(=O)CSc2nc3c(sc4ccccc43)c(=O)n2CCCN2CCOCC2)n[nH]1`, the Potency is 1.58 µM (active).
The same measure, in the same setting: to `O=C1c2ccccc2NC(c2ccc(-c3cccc([N+](=O)[O-])c3)o2)N1O` (stereo unspecified) belongs 15.8 µM (active).
As to `CCOc1ccc(-n2c(-c3ccccc3)c[n+]3c2CCCCC3)cc1`, the Potency was 8.91 µM (active).
For `O=c1[nH]c(=O)n(C2C[C@H](O)[C@@H](CO)O2)cc1C(F)(F)F` (stereo partly specified), the Potency is 1.26 µM (active).
Still for that read-out and setting: to `COc1ccc2nc(C)cc(NCc3cccc(C(F)(F)F)c3)c2c1` belongs 14.1 µM (active); to `C/C(=N\NC(=O)c1cccc2ccccc12)c1ccccn1`, 0.708 µM (active).
In the case of `COc1ccccc1N1C(=O)N(C(C)=O)C2C1Nc1ccccc1N2C` (stereo unspecified), the “activity change, negative = inhibition” value is -19.6% [at 57.5 µM].
With `O=C(CN1C(=O)c2ccccc2S1(=O)=O)Nc1ncc(Cl)cc1Cl`, the Potency was 2.82 µM (active).
On to `Oc1ccc(N2CCN(c3ccnc4cc(Cl)ccc34)CC2)cc1`, for which the Potency is 15.8 µM (active).
On to `Oc1c(C(Nc2cccc(C(F)(F)F)c2)c2cccnc2)ccc2cccnc12` (stereo unspecified), for which the Potency is 28.2 µM (active).
Still for that read-out and setting: in the case of `COc1cc(C=CC(=O)c2cc(OC)c(OC)c(OC)c2)cc(OC)c1OC` it was 8.91 µM (active).
Same read-out and setting: in the case of `Cc1ccccc1C(=O)N1CCN(c2ccc(NC(=O)c3ccco3)cc2Cl)CC1` it was 17.8 µM (active); in that of `COc1ccc(-c2csc(NC(=O)c3ccccc3NS(=O)(=O)c3ccc(F)c(F)c3)n2)cc1`, 1.78 µM (active); in that of `Cc1c(N/N=C(\C#N)C(=O)c2ccccc2)c(=O)n(-c2ccccc2)n1C`, 2.51 µM (active).
As to `Cc1c(N=C2N=C(NC(=O)Nc3ccc(Cl)cc3)c3ccccc32)c(=O)n(-c2ccccc2)n1C`, the “activity change, negative = inhibition” value is -26.2% [at 57.5 µM].
In the case of `O=C(NCc1ccccc1)C1=C[C@@H](c2csc3ccccc23)C[C@@H](OCCCCO)O1`, the Potency is 3.55 µM (active).
Same read-out and setting: to `COc1cccc(/C=N/n2c(N)c(S(=O)(=O)c3cccs3)c3nc4ccccc4nc32)c1OC` belongs 14.1 µM (active).
As to `Cc1ccc(C(=O)N2CCN(c3ccc(NC(=S)NC(=O)c4cccs4)cc3)CC2)cc1`, the “activity change, negative = inhibition” value is -19.9%.
In the case of `COc1ccc(/C=C2\SC(=S)N(CCCC(=O)NNC(=O)c3ccccc3O)C2=O)cc1`, the Potency was 3.98 µM (active).
In the case of `CC(=O)c1sc(NC(=O)c2cc(-c3ccccc3)nn2-c2ccccc2)nc1C`, the “activity change, negative = inhibition” value was 2.27%.
Consider `Cc1nc2ccc(NC(=O)c3cccc(S(=O)(=O)N(C)c4ccccc4)c3)cc2s1`, for which the Potency is 3.98 µM (active).
The same measure, in the same setting: in the case of `CC(Oc1ccc(Cl)cc1)C(=O)NNC(=S)NC(=O)c1ccco1` (stereo unspecified) it was 14.1 µM (active).
On the same count and under the same terms, to `Cc1cccc(OCCCC(=O)Nc2nccs2)c1` belongs 3.16 µM (active); to `CN[C@H]1C[C@H]2c3[nH]c4ccc(-c5ccc(OC)cc5)cc4c3CCN2C(=O)[C@H]1[C@H](C)O`, 3.16 µM (active).
On the same count and under the same terms, in the case of `COc1cccc(/C=N/NC(=O)c2ccc(=O)n(C)c2)c1O` it was 15.8 µM (active); in that of `CCC(=O)NC(c1ccc(Cl)cc1Cl)c1ccc2cccnc2c1O` (stereo unspecified), 1.26 µM (active).
On to `CCCCOc1ccccc1NC(=O)Cn1c(-c2nonc2N)nc2ccccc21`, for which the Potency was 3.98 µM (active).
In the case of `OC[C@@H]1[C@@H](c2ccc(F)cc2)C(c2ccccc2)=NN1c1ccccc1`, the “activity change, negative = inhibition” value is -20.2% [at 57.5 µM].
Turning to `O=C(Nc1nc(-c2ccc(F)c(F)c2)cs1)Nc1ccc(F)cc1F`, the Potency is 1.41 µM (active).
For `Cc1cc(=O)oc2c1c(C)nn2-c1cccc(Cl)c1`, the “activity change, negative = inhibition” value is -0.276%.
`COc1ccc(CNc2ncnc3c2[nH]c2ccccc23)cc1`: the Potency is 8.91 µM (active).
Turning to `Cc1ccc(Nc2c(-c3ccccn3)nc3cccc(C)n23)cc1`, the Potency was 3.16 µM (active).
Still for that read-out and setting: to `CCC(=O)NC(c1ccc(OC)c(OC)c1)c1cc(Cl)c2cccnc2c1O` (stereo unspecified) belongs 2.82 µM (active); to `Cc1ccccc1C(=O)/C(C#N)=N/Nc1c(C)n(C)n(-c2ccccc2)c1=O`, 3.55 µM (active); to `Cc1cc(C(=O)CN2C(=O)c3ccccc3S2(=O)=O)c(C)n1CC1CCCO1` (stereo unspecified), 0.355 µM (active).
Still for that read-out and setting: in the case of `CC(C)C1Cc2c(sc3[nH]c(=S)n(Cc4ccccc4)c(=O)c23)CO1` (stereo unspecified) it was 12.6 µM (active); in that of `COc1cccc(/C=N/NC(=O)c2cc(-c3ccccn3)nc3ccccc23)c1O`, 2.82 µM (active).
Consider `CC(OC(=O)c1cc(Br)ccc1O)C(=O)Nc1ccc(S(=O)(=O)N2CCCC2)cc1` (stereo unspecified), for which the Potency was 28.2 µM (active).
`CCCCCc1ccc(OCCC[n+]2ccccc2)c(CCCCC)c1`: the Potency is 14.1 µM (active).
For the molecule `COC(=O)c1ccc2c(c1)C(C)(C)C(/C=C/c1ccc(OC)c(OC)c1OC)=[N+]2C`, the Potency is 3.55 µM (active).
In the case of `COc1cc(OC)c(OC)cc1/C=C1\CCC/C(=C\c2cc(OC)c(OC)cc2OC)C1=O`, the Potency is 3.98 µM (active).
With `O=C(N/N=C/c1cc(O)ccc1Br)c1cccnc1`, the Potency is 3.16 µM (active).
Same read-out and setting: in the case of `O=C(Cc1ccc(-c2ccccc2)cc1)Nc1ccccn1` it was 15.8 µM (active).
Consider `O=C(Cn1nc2ccccc2n1)N/N=C/c1cc([N+](=O)[O-])ccc1O`, for which the Potency was 3.16 µM (active).
Same read-out and setting: in the case of `O=C(CN1CCOCC1)N/N=C/c1c(O)ccc2ccccc12` it was 7.08 µM (active).
The same measure, in the same setting: to `Cc1noc2ncnc(N3CCN(c4cccc(Cl)c4)CC3)c12` belongs 11.2 µM (active).
Consider `CCOC(=O)COc1ccc(Br)cc1/C=C/c1[nH]c(=O)[nH]c(=O)c1[N+](=O)[O-]`, for which the “activity change, negative = inhibition” value is -23.6%.
As to `C=CCNc1oc(-c2ccc(Cl)cc2)nc1C#N`, the “activity change, negative = inhibition” value is -9.33% [at 57.5 µM].
For `CS(=O)(=O)Nc1ccccc1C(=O)Nc1cc(Cl)cc(Cl)c1`, the Potency was 2.51 µM (active).
As to `COc1ccc([C@@]2(C(C)C)ON(c3ccccc3C(F)(F)F)C2=O)cc1`, the “activity change, negative = inhibition” value is -15.7%.
On to `Cc1onc(-c2ccccc2)c1C(=O)Nc1ccc(S(=O)(=O)NC(C)(C)C)cc1`, for which the “activity change, negative = inhibition” value was -20.4% [at 57.5 µM].
In the case of `N#C/C(=C\C=C\c1ccccc1[N+](=O)[O-])C(=O)NCc1ccccc1`, the Potency is 2.82 µM (active).
Same read-out and setting: in the case of `O=C(Nc1nc(-c2ccccc2)cs1)c1ccccc1NS(=O)(=O)c1ccc(F)cc1` it was 2 µM (active).
As for `COc1ccc(Cc2nnc(N/N=C/c3ccc(O)cc3)[nH]c2=O)cc1OC`, the Potency was 0.631 µM (active).
The same measure, in the same setting: to `O=C1N/C(=N/N=C/c2ccccc2O)SC1Cc1ccc(F)cc1` (stereo unspecified) belongs 15.8 µM (active); to `Cn1c(CCN2CCN(c3ccccn3)CC2)nc2cc(NC(=O)COc3ccc(Cl)cc3)ccc21`, 11.2 µM (active); to `COc1ccccc1N1CCN(C(=O)c2cc3c(C)nc4ccccc4c3o2)CC1`, 3.55 µM (active).
On the same count and under the same terms, to `CCOC(=O)c1cnc(-n2nc(C)cc2C)nc1NNc1cc(C)nc(-c2ccccc2)n1` belongs 3.55 µM (active).
For `Cc1cc(C)c2nc(NNC(=O)c3ccc(S(=O)(=O)N4CCc5ccccc5C4)cc3)sc2c1`, the Potency was 3.16 µM (active).
Same read-out and setting: in the case of `O=[N+]([O-])c1ccc(/C=N/N=C/c2ccc([N+](=O)[O-])o2)o1` it was 6.31 µM (active); in that of `N#Cc1c(N)n(C2OC(CO)C(O)C2O)c2ncnc(N)c12` (stereo unspecified), 0.398 µM (active).
Consider `CSc1sc(-c2nnc(SCC(=O)Nc3ccc(Cl)cc3)n2C)c2c1C=CCC2`, for which the “activity change, negative = inhibition” value is -17.3%.
Take `Cc1csc(NC(=O)COCC(=O)O)c1-c1nc2ccccc2s1`: the Potency was 15.8 µM (active).
In the case of `COCCNc1nc(-c2cc(C)n(CCc3ccc(OC)cc3)c2C)cs1`, the “activity change, negative = inhibition” value was -16.2% [at 57.5 µM].
Turning to `CCc1nc2ccccc2c(C(=O)OCC(=O)Nc2ccc(NC(C)=O)cc2)c1C`, the “activity change, negative = inhibition” value is -25.1%.
On to `S=C(Nc1ccccc1)Nc1ccc(OCc2ccc(Cl)cc2Cl)cc1`, for which the Potency was 2.51 µM (active).
Still for that read-out and setting: to `O=[N+]([O-])c1cc(O)c2ncccc2c1` belongs 3.16 µM (active); to `C/C(=C\C(=O)c1ccc(Br)cc1)NNC(=O)c1ccc(O)cc1`, 14.1 µM (active); to `O=C(NC(Nc1nc2ccc([N+](=O)[O-])cc2s1)(C(F)(F)F)C(F)(F)F)c1ccccc1`, 0.355 µM (active).
Still for that read-out and setting: in the case of `O=C(N/N=C(\c1ccccc1)c1ccccn1)c1ccccc1Cl` it was 3.55 µM (active).
Still for that read-out and setting: in the case of `CCCCCCc1cc2cc(C(=O)Nc3ccccc3)c(=O)oc2cc1O` it was 0.794 µM (active).
On to `Cc1sc2ncnc(NCC(O)c3ccc([N+](=O)[O-])cc3)c2c1C` (stereo unspecified), for which the Potency is 3.16 µM (active).
Same read-out and setting: to `COc1ccc(-c2oc3c(OC)c(OC)c(OC)c(O)c3c(=O)c2OC)cc1OC` belongs 10 µM (active).
